Sequences and labels used below:
B1: PhoQ; a variant is named by its letters at X, in order, P23837 (parent)
chain: MKKLLRLFFPLSLRVRFLLATAAVVLVLSLAYGMVALIGYSVSFDKTTFRLLRGESNLFYTLAKWENNKLHVELPENIDKQSPTMTLIYDENGQLLWAQRDVPWLMKMIQPDWLKSNGFHEIEADVNDTSLLLSGDHSIQQQLQEVREDDDDAEMTHSVAVNVYPATSRMPKLTIVVVDTIPVELKSSYMVWSWFIYVLSANLLLVIPLLWVAAWWSLRPIEALAKEVRELEEHNRELLNPATTRELTSLVRNLNRLLKSERERYDKYRTTLTDLTHSLKTPLXXLQXXLRSLRSEKMSVSDAEPVMLEQISRISQQIGYYLHRASMRGGTLLSRELHPVAPLLDNLTSALNKVYQRKGVNISLDISPEISFVGEQNDFVEVMGNVLDNACKYCLEFVEISARQTDEHLYIVVEDDGPGIPLSKREVIFDRGQRVDTLRPGQGVGLAVAREITEQYEGKIVAGESMLGGARMEVIFGRQHSAPKDE

Whole data set: some 140,000 sequences, median “enrichment ratio after two sorts for PhoP signalling” near 0, cut for the highest 2% near 11. Only a selection was taken, and the highest values are over-represented in it overall.

The experiment covers variants of B1. Description: enrichment ratio after two sorts for PhoP signalling (ratio (wild type AVST 3.29)); higher = more functional. The following applies: with PhoP (E. coli).
On to NNEC, for which the enrichment ratio is no more than 0.25.

In the case of VWTE, the enrichment ratio is no more than 0.25.

For RHES, the enrichment ratio is no more than 0.25.

On to IKSM, for which the enrichment ratio was no more than 0.25.

Turning to WYNQ, the enrichment ratio is no more than 0.25.

Turning to MFWL, the enrichment ratio was no more than 0.25.

With TAEM, the enrichment ratio came to 25.7.

Consider TANE, for which the enrichment ratio was 18.3.

For the variant IAEM, the enrichment ratio was no more than 0.25.

For TAAM, the enrichment ratio was 13.6.

Turning to LQEM, the enrichment ratio is no more than 0.25.

With TATM, the enrichment ratio is 27.

Turning to YATM, the enrichment ratio was no more than 0.25.

For KANE, the enrichment ratio was no more than 0.25.

Regarding KAAM, the enrichment ratio was no more than 0.25.

On to TARM, for which the enrichment ratio is no more than 0.25.

As for TAGE, the enrichment ratio is no more than 0.25.

As to TATI, the enrichment ratio worked out at 5.19.

Consider LGLR, for which the enrichment ratio is no more than 0.25.

Take IPIH: the enrichment ratio was no more than 0.25.

Turning to IDYN, the enrichment ratio was no more than 0.25.

Turning to LPTD, the enrichment ratio is no more than 0.25.

For the variant HEFY, the enrichment ratio is no more than 0.25.

As to DTSM, the enrichment ratio was no more than 0.25.

Regarding YANM, the enrichment ratio was determined as 0.317.

TANS: the enrichment ratio was 11.9.

With TAGL, the enrichment ratio came out at 12.4.

For TANK, the enrichment ratio was no more than 0.25.

With TAWM, the enrichment ratio was 9.41.

In the case of TANM, the enrichment ratio stood at 19.5.

Take KAGL: the enrichment ratio is no more than 0.25.

KANM: the enrichment ratio is no more than 0.25.

Take TAPM: the enrichment ratio was no more than 0.25.

As to NAGL, the enrichment ratio is no more than 0.25.

Consider TACK, for which the enrichment ratio came out at 11.6.

As to TANL, the enrichment ratio came to 10.

Take ERPF: the enrichment ratio is no more than 0.25.

Turning to TCLM, the enrichment ratio came to 1.01.

On to EGYT, for which the enrichment ratio is no more than 0.25.

On to LDPK, for which the enrichment ratio was no more than 0.25.

As for DMWR, the enrichment ratio is no more than 0.25.

Take EPFH: the enrichment ratio is no more than 0.25.

Turning to QHGK, the enrichment ratio is no more than 0.25.

Regarding DCLA, the enrichment ratio is no more than 0.25.

Take YSEC: the enrichment ratio was no more than 0.25.

Take KANA: the enrichment ratio was no more than 0.25.

Take TAGM: the enrichment ratio worked out at 13.2.

NWCM: the enrichment ratio was no more than 0.25.

As to KAWE, the enrichment ratio was no more than 0.25.

Consider TAGD, for which the enrichment ratio came to 9.3.

As to KACM, the enrichment ratio was no more than 0.25.

As for YANA, the enrichment ratio is no more than 0.25.

As to TACM, the enrichment ratio was 12.4.

For TANA, the enrichment ratio was 15.9.

In the case of NAWE, the enrichment ratio is no more than 0.25.

As for TAWE, the enrichment ratio came to 24.5.

In the case of TAVM, the enrichment ratio is 2.01.

As for QGRI, the enrichment ratio was no more than 0.25.

As for SQSD, the enrichment ratio was no more than 0.25.

On to AVQG, for which the enrichment ratio is no more than 0.25.

For the variant ICYL, the enrichment ratio was no more than 0.25.

As to MLLM, the enrichment ratio turned out to be 7.62.

For DQQR, the enrichment ratio is no more than 0.25.

KFML: the enrichment ratio was no more than 0.25.

In the case of GDAW, the enrichment ratio is no more than 0.25.

With HFFI, the enrichment ratio was no more than 0.25.

In the case of RKHF, the enrichment ratio is no more than 0.25.

Take WQPT: the enrichment ratio was no more than 0.25.

ADSQ: the enrichment ratio is no more than 0.25.

In the case of NISQ, the enrichment ratio was no more than 0.25.

Consider ALSK, for which the enrichment ratio stood at 2.03.

For AKSQ, the enrichment ratio worked out at 20.1.

For KQSQ, the enrichment ratio was no more than 0.25.

Take ALSQ: the enrichment ratio came out at 16.2.

On to VLSQ, for which the enrichment ratio is no more than 0.25.

Regarding RISQ, the enrichment ratio was no more than 0.25.

Take AHSQ: the enrichment ratio is no more than 0.25.

For TTSQ, the enrichment ratio turned out to be 16.8.

For the variant CISQ, the enrichment ratio is 55.8.

For YTSQ, the enrichment ratio is no more than 0.25.

With TLEP, the enrichment ratio was no more than 0.25.

Turning to DVCT, the enrichment ratio is no more than 0.25.

On to TMFF, for which the enrichment ratio is no more than 0.25.

Take WISQ: the enrichment ratio was no more than 0.25.

Take ATSK: the enrichment ratio stood at 4.37.

With ATSQ, the enrichment ratio amounted to 11.6.

With VHSQ, the enrichment ratio was no more than 0.25.

As to AISQ, the enrichment ratio is 15.6.

Regarding GTSQ, the enrichment ratio was 5.69.

Take GRRA: the enrichment ratio was no more than 0.25.

KANK: the enrichment ratio is no more than 0.25.

On to LHPY, for which the enrichment ratio was no more than 0.25.

On to YEKR, for which the enrichment ratio was no more than 0.25.

In the case of IVLL, the enrichment ratio is 1.17.

Turning to NSSV, the enrichment ratio is no more than 0.25.

Consider SGWR, for which the enrichment ratio was no more than 0.25.

Consider KSSV, for which the enrichment ratio is no more than 0.25.

As for SPTA, the enrichment ratio was no more than 0.25.

In the case of SDSV, the enrichment ratio is 5.55.

Regarding TVTA, the enrichment ratio was found to be 19.9.

On to KSTA, for which the enrichment ratio was no more than 0.25.

Take TSSV: the enrichment ratio was determined as 20.

Regarding SRSV, the enrichment ratio was no more than 0.25.

For SGSV, the enrichment ratio is 12.1.

With SQSV, the enrichment ratio was 11.9.

On to SGDW, for which the enrichment ratio was no more than 0.25.

Consider VCWY, for which the enrichment ratio is no more than 0.25.

For the variant PCPR, the enrichment ratio was no more than 0.25.

With KLGA, the enrichment ratio was no more than 0.25.

As for AKGF, the enrichment ratio is no more than 0.25.

With EKFN, the enrichment ratio was no more than 0.25.

Regarding AGVG, the enrichment ratio worked out at 1.3.

In the case of IANT, the enrichment ratio was no more than 0.25.

On to VLSV, for which the enrichment ratio is no more than 0.25.

Take SISV: the enrichment ratio was 11.6.

Turning to SLSV, the enrichment ratio worked out at 7.73.

For NVSV, the enrichment ratio is no more than 0.25.

In the case of LLSV, the enrichment ratio is no more than 0.25.

SESV: the enrichment ratio came to 16.9.

As to SCSV, the enrichment ratio came to 9.38.

Consider TLSV, for which the enrichment ratio was found to be 16.7.

Turning to KYSV, the enrichment ratio is no more than 0.25.

For LASV, the enrichment ratio was no more than 0.25.

Turning to DDSV, the enrichment ratio was no more than 0.25.

With TQSV, the enrichment ratio was 20.7.

On to EDTD, for which the enrichment ratio is no more than 0.25.

As to RDHH, the enrichment ratio was no more than 0.25.

On to GWHV, for which the enrichment ratio is no more than 0.25.

YFPW: the enrichment ratio is no more than 0.25.

LVPS: the enrichment ratio was no more than 0.25.

In the case of NTCA, the enrichment ratio was no more than 0.25.

Consider HTEF, for which the enrichment ratio is no more than 0.25.

As to LAEC, the enrichment ratio was no more than 0.25.

As to IDHP, the enrichment ratio was no more than 0.25.

With KMSV, the enrichment ratio is no more than 0.25.

Consider TMSV, for which the enrichment ratio came to 16.5.

For the variant TASV, the enrichment ratio worked out at 17.9.

With SPSV, the enrichment ratio was no more than 0.25.

Turning to TVSV, the enrichment ratio was 14.9.

For WPTS, the enrichment ratio was no more than 0.25.

For WPTD, the enrichment ratio was no more than 0.25.

On to DMSV, for which the enrichment ratio was no more than 0.25.

As for WPTA, the enrichment ratio turned out to be 14.3.

Take HCSV: the enrichment ratio was no more than 0.25.

KASV: the enrichment ratio was no more than 0.25.

NASV: the enrichment ratio is no more than 0.25.

For the variant VEEC, the enrichment ratio was no more than 0.25.

For ITEG, the enrichment ratio turned out to be 0.328.

RMAH: the enrichment ratio was no more than 0.25.

For the variant NGEP, the enrichment ratio is no more than 0.25.

Turning to ATVR, the enrichment ratio was 4.36.

QILH: the enrichment ratio is no more than 0.25.

Take MNDG: the enrichment ratio is no more than 0.25.

As for GVPD, the enrichment ratio was no more than 0.25.

For VQKT, the enrichment ratio was no more than 0.25.

On to RQKC, for which the enrichment ratio was no more than 0.25.

Regarding HSFA, the enrichment ratio is no more than 0.25.

Turning to ICYS, the enrichment ratio is no more than 0.25.

In the case of FLCS, the enrichment ratio was no more than 0.25.

Regarding TMVF, the enrichment ratio was no more than 0.25.

Turning to HRMC, the enrichment ratio is no more than 0.25.

In the case of PTMC, the enrichment ratio was no more than 0.25.

In the case of HKMC, the enrichment ratio is no more than 0.25.

Take NSMC: the enrichment ratio is no more than 0.25.

Regarding RGMC, the enrichment ratio was no more than 0.25.

As to TGMC, the enrichment ratio worked out at 31.9.

For the variant HFMC, the enrichment ratio was no more than 0.25.

Consider ATMC, for which the enrichment ratio is 11.2.

As to TKMC, the enrichment ratio amounted to 77.6.

As to ASMC, the enrichment ratio turned out to be 12.1.

For GGMC, the enrichment ratio was no more than 0.25.

As for HIMC, the enrichment ratio is 48.5.

In the case of AARL, the enrichment ratio was no more than 0.25.

Consider DMIF, for which the enrichment ratio was no more than 0.25.

For the variant FSMC, the enrichment ratio stood at 16.1.

Take TIMC: the enrichment ratio came to 9.

For the variant PFMC, the enrichment ratio was no more than 0.25.

Take TFMC: the enrichment ratio was determined as 16.5.

Regarding SGFC, the enrichment ratio was no more than 0.25.

For HGMC, the enrichment ratio came to 13.3.

TRMC: the enrichment ratio turned out to be 2.53.

For FCMC, the enrichment ratio was no more than 0.25.

Turning to KFMC, the enrichment ratio was no more than 0.25.

Consider KSMC, for which the enrichment ratio is no more than 0.25.

Consider SGMC, for which the enrichment ratio is 12.8.

For NGMC, the enrichment ratio is no more than 0.25.

Consider KDFY, for which the enrichment ratio is no more than 0.25.

As for EPYY, the enrichment ratio was no more than 0.25.

With FDYI, the enrichment ratio is no more than 0.25.

With QVCS, the enrichment ratio was no more than 0.25.

As for LEAV, the enrichment ratio is no more than 0.25.

For REVC, the enrichment ratio was no more than 0.25.

For FGTK, the enrichment ratio was no more than 0.25.

Take RCMC: the enrichment ratio is no more than 0.25.

As for ACMM, the enrichment ratio is 14.1.

As for ANRM, the enrichment ratio was no more than 0.25.

AVMM: the enrichment ratio amounted to 52.7.

For the variant TVMM, the enrichment ratio was 0.563.

Take ANMM: the enrichment ratio is 32.7.

For ANRA, the enrichment ratio was no more than 0.25.

On to FVMM, for which the enrichment ratio amounted to 8.76.

Regarding TKMM, the enrichment ratio was found to be 31.6.

As for HKMM, the enrichment ratio is no more than 0.25.

On to MEMM, for which the enrichment ratio turned out to be 0.38.

Values taken from a collection of fitness landscapes (doi:10.1126/science.1257360).
